Bioassay records: PubChem, National Center for Advancing Translational Sciences (NCATS)
JMJD2A Tudor inh: blocks the human JMJD2A Tudor domain. AID 504339. actives 4.4% (n = 390,000). Potency, µM (series often up to 114 µM), for inactives: top-dose activity change, negative = inhibition, most hits filed as inhibitors. AlphaScreen JMJD2A-Tudor / H3K4me3 peptide binding; further: on the % scale 0 is the no-effect control and ±100 the full control effect; nearly all actives have a fitted effect of over 50% in size
G9a block: inhibitors of human histone lysine methyltransferase G9a. AID 504332. Potency, µM (titrated, usually from 102 µM), for inactives: at the top dose activity, negative = inhibition, hits mostly inhibitors. actives 8.8% (n = 350,000). G9a H3K9 monomethylation, AlphaScreen, 2 h; further: on the % scale 0 is the no-effect control and ±100 the full control effect; nearly all actives have a fitted effect of over 75% in size
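Step 1: enzyme (final 20 nM) with compound, 15 min RT. Step 2: substrate peptide 500 nM and SAM 20 uM, 2 h RT. Step 3: anti-H3K9me1 antibody and AlphaScreen beads, 10 min, then plate read.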
GLS inh: inhibitors of human glutaminase (GLS); actives 0.21% (n = 410,000); O94925; GLS enzymatic activity, qHTS titration; Potency, µM (titrated, usually from 45.5 µM), for the others: top-dose activity change, negative = inhibition, most hits filed as inhibitors; further: on the % scale 0 is the no-effect control and ±100 the full control effect
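hKGA in 45 mM KH2PO4 (pH 8.2), 0.02% Tween-20 with compound, then 1mM L-Glutamine (stock as added) plus glutamate oxidase/HRP/Amplex red coupling mix. Fluorescence read initially and after 30 min at RT; signal change reflects glutamate formation.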
HP1b binding inh: HP1-beta chromodomain-methylated histone interaction inhibition | Potency, µM (top dose mostly 114 µM), inactives show at the highest dose activity change, negative = inhibition, hits mostly inhibitors | P83916 | actives 0.56% (n = 390,000) | AID 540317 | AlphaScreen HP1-beta / biotin-H3K9me3 peptide binding; further: nearly all actives have a fitted effect of over 70% in size
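AlphaScreen: HP1-beta (50 nM) preformed 30 min with biotin-H3(1-18)K9me3 peptide (50 nM) in PBS pH 7.4, 0.01% Tween-20. Compound added for 30 min at RT, then streptavidin donor/nickel chelate acceptor beads (10 ug/mL) for 30 min.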
BAZ2B block: BAZ2B (human) inhibition; Potency, µM (titrated, usually from 114 µM), inactives show top-dose activity change, negative = inhibition, most hits filed as inhibitors; AID 504333; AlphaScreen BAZ2B-H3K14Ac peptide displacement; actives 4.4% (n = 360,000); further: on the % scale 0 is the no-effect control and ±100 the full control effect; nearly all actives have a fitted effect of over 60% in size
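AlphaScreen displacement: compounds (up to 110uM) incubated 30 min at room temperature with a preformed 50 nM BAZ2B/50 nM biotinylated H3K14Ac peptide complex in PBS pH 7.4 with Tween-20. Donor and acceptor beads at 10 ug/mL final added, 20 min light-protected before reading.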
An asterisk follows results filed as active; ? = inconclusive; nt = no result shown; [ ] = dose if it differs, or a comment. A selection: hits, their analogues and other compounds. The true share with any hit is near 10%. The call rests on the fitted dose curve; in most records, active means well fitted curve in the direction sought with a large enough effect; inconclusive means small, poorly fitted or top-dose-only effect, or another doubt; inactive means no such curve, though single readings can be large; an effect the other way counts as inactive or inconclusive. Potency means the concentration at half of the fitted maximal effect.

SMILES	JMJD2A Tudor inh	G9a block	GLS inh	HP1b binding inh	BAZ2B block
O=C(NCCO)c1cccc(-c2cnc3cccnn23)c1	nt	nt	1%	nt	nt
Cc1ccc(NC(=S)NNC(=S)Nc2cccc(C(F)(F)F)c2)cc1	?	20µM*	1%	?	-27%
COC(=O)c1[nH]c2cccc(OC)c2c1NC(=O)CCN1CCSCC1	6%	5%	-10%	35%	1%
O=S(=O)(NC1CCCC(NS(=O)(=O)c2c(F)cccc2F)C1)c1ccc2c(c1)OCCO2 (stereo not drawn)	-10%	nt	nt	nt	nt
COc1ccc(C=C2C=C(C(C)(C)C)C(=O)C(C(C)(C)C)=C2)cc1OC	32µM*	nt	22%	?	25µM*
O=C(NCCN1CCOCC1)c1ccc(NS(=O)(=O)c2ccccc2)cc1	-6%	22%	4%	31%	-2%
NNc1nc(-c2ccccc2)nc(-c2ccccc2)c1Br	-29%	nt	19%	27%	nt
Cc1ccc(NC(=O)N2CCC(=O)N2)cc1	32µM*	?	31%	1%	-37%
COc1ccc(-n2nc(C(=O)NCC(=O)N3CCN(c4ccccc4OC)CC3)c3ccccc3c2=O)cc1OC	-19%	9%	0%	8%	-13%
Cc1ccc(CN2CCC(C(=O)c3ccc(F)cc3)CC2)cc1	nt	nt	-1%	nt	nt
CCN(CC)S(=O)(=O)c1ccc2c(c1)nc(SCc1nc3ccsc3c(=O)[nH]1)n2CC	-13%	35µM*	?	32%	12%
CCOc1cc(/C=N/NC(N)=O)cc(Br)c1OCc1ccccc1F	-30%	-23%	6%	15%	-1%
Cc1ccc(NS(=O)(=O)c2ccc3c(ccn3C)c2)cc1C	-17%	nt	nt	nt	nt
Cc1nc(C)c(C(=O)OCC(=O)Nc2ccc(C)c(C)c2)s1	nt	nt	0%	nt	nt
Cc1ccc(CN2CCSCC2)cc1	22µM*	nt	3%	?	?
CN(C)CCOc1ccccc1-c1ccccc1	0.89µM*	-41%[2.33 µM]	7%	?	25µM*
C=CCOc1ccc(/C(O)=C2/C(=O)C(=O)N(CCCn3ccnc3)C2c2ccco2)cc1 (stereo not drawn)	?	20µM*	1%	18%	50µM*
CN(C)CCN(C(=O)c1ccc(N2C(=O)CCC2=O)cc1)c1nc2cc3c(cc2s1)OCCO3	nt	32µM*	nt	nt	?
CC(C)CCNC(=O)Cc1csc(-c2ccccc2)n1	-12%	3%[59 µM]	-2%	27%	-20%
CCOc1ccc(-c2cccc(NS(=O)(=O)c3ccccc3C(F)(F)F)c2)nn1	-19%	-18%[59 µM]	-2%	26%[57 µM]	-1%
COc1cc2[nH]c(=S)n(NC(=O)c3ccccc3)c(=O)c2cc1OC	89µM*	?	7%	19%	?
O=S(=O)(N/N=C\c1ccc(-c2ccccc2Cl)o1)c1ccccc1	-36%	7.9µM*	-5%	?	?
O=C1NC(=O)/C(=C\c2ccsc2)N1	32µM*	-12%	1%	-3%	45%
N#C/C(=C\c1ccc(O)c(O)c1)C(=O)Nc1ccccc1	?	7.1µM*	69%	?	13µM*
Cc1ccc(CN2CCN(/N=C/c3ccc(C)s3)CC2)c(C)c1	45µM*	?	12%	?	35µM*
SMILES	JMJD2A Tudor inh	G9a block	GLS inh	HP1b binding inh	BAZ2B block
Cc1c(C(=O)N(C)C)sc2c1c(=O)n(-c1ccc(Cl)c(Cl)c1)c(=O)n2CC(=O)Nc1ccc(Br)cc1F	-16%	-1%[59 µM]	nt	51%	-1%
CC(C)=NNc1nc(-c2ccccc2)c(C)s1	-35%	32µM*	-5%	?	nt
Cc1nn(S(=O)(=O)c2ccc(F)cc2)c(C)c1S(=O)(=O)N1CCCCC1	-27%	22%[0.501 µM]	4%	51%	-2%
Cc1noc(/C=C/c2ccccc2F)c1S(=O)(=O)N1CCC(C(=O)Nc2ccc(C#N)cc2)CC1	-14%	-4%[59 µM]	6%	20%[57 µM]	-4%
C=CCN(c1ccccc1)S(=O)(=O)c1cccc(C(=O)O)c1	-7%	7%[12.7 µM]	-3%	33%	12%
CCN1/C(=C/c2cc[n+](CCCS(=O)(=O)[O-])c3ccccc23)Sc2ccccc21	-5%	25µM*	-4%	-8%	?
CCN(CC)CCN(C(=O)c1ccc2c(c1)CCCC2)c1nc2ccc(C)cc2s1	?	?	5%	-10%	-39%
Cc1ccc(S(=O)(=O)NC(=O)NC2CCCCC2)cc1	nt	5%[12.7 µM]	8%	nt	nt
COc1ccc(NC(=O)N(Cc2ccco2)C2CCN(C(C)=O)CC2)c(OC)c1	-20%	-6%[59 µM]	-9%	30%	3%
CCOC(=O)c1ccc2ncc(C(=O)OCC)c(Nc3ccc(N4CCOCC4)cc3)c2c1	40µM*	?	3%	?	14µM*
O=C(N/N=C/c1ccc(F)cc1)c1cc(-c2ccco2)nc2ccccc12	?	?	10µM*	22µM*	2.8µM*
Clc1ccc(CNCCCSc2ncccn2)cc1Cl	-15%	40µM*	-1%	13%	-14%[57.1 µM]
COc1ccc(CCNc2nc(-c3cccnc3)cs2)cc1OC	-35%	nt	-1%	-6%	?
O=[N+]([O-])c1nn(-c2ccc3c(c2)OCCO3)n(O)c1=Nc1ccc(Cl)cc1	-30%	?	9%	-5%	?
Cc1ccc(Cl)cc1N1CCN(Cc2nc3c(c(=O)[nH]c(=O)n3C)n2Cc2ccccc2F)CC1	?	40µM*	-8%	19%	4%
O=C(NNc1ccccc1C(F)(F)F)c1sccc1Br	-13%	18µM*	14%	52%	-12%
O=[N+]([O-])c1ccccc1CN1CCN(Cc2ccccn2)CC1	0.79µM*	4µM*	0%	-10%	50µM*
Cc1ccc(C(=O)N=c2sccn2C)cc1C	-6%	72%	2%	48%	-9%
COc1ccc(NC(=O)CN(C)S(=O)(=O)c2ccc(Cl)cc2)c([N+](=O)[O-])c1	-15%	nt	-15%	4%	7%
COc1ccc(CCn2c(=N)c(C(=O)N3CCN(C)CC3)cc3c(=O)n4ccccc4nc32)cc1	-23%	40µM*	2%	7%	-9%
C=CCCC(=O)N1C[C@@H](CO)[C@@H](NC)C[C@H]1c1ccccc1Br	nt	nt	-11%	nt	nt
CNC(=S)N/N=C/c1cn(CCOc2ccccc2OC)c2ccccc12	-30%	8%[59 µM]	24%	-8%	?
